Values without a mark were called inactive. Inconclusive results are not listed. Entries that show only a call come without a potency. Active and inactive are the calls of the source. Unless noted, calls come from the whole dose curve.
Tests used:
[1] = Nuclear factor erythroid 2-related factor 2/antioxidant responsive element (Nrf2/ARE) small molecule agonists: luciferase reporter gene qHTS assay in human keratinocytes (AID 1919969); note: nearly all actives have a fitted effect of over 35% in size; note: potency is the fitted concentration of half-maximal effect
[2] = biological target: Gonadotropin-releasing hormone receptor (Homo sapiens) (UniProt P30968); experiment: Human gonadotropin-releasing hormone receptor (GnRHR) small molecule agonists, calcium flux assay in GnRHR-HEK293 cells (AID 1920063); note: nearly all actives have a fitted effect of over 35% in size
Gonadotropin-releasing hormone receptor (Homo sapiens), sequence (P30968 whole entry, looked up): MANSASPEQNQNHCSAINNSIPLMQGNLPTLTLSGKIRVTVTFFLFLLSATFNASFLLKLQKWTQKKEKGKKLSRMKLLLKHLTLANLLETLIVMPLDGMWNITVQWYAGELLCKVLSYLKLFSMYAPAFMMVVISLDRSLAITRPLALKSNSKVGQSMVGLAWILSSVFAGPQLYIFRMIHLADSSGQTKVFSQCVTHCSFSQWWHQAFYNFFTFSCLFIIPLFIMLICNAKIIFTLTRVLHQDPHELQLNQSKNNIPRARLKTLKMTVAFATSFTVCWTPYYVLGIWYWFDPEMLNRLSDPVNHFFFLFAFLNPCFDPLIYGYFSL
How it was run: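 HEK293 cells stably expressing human GnRHR were plated 18 h at 37 °C, loaded with calcium dye 1 h at 37 °C, then given compound in agonist mode; fluorescence (Ex/Em 480/540) read kinetically for 3 min at 1 s intervals.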

[3] = G protein-coupled receptor (GPCR) small molecule agonists, calcium flux assay: HEK293 wild type cell line counter screen (AID 1920065)
How it was run: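 Cells were plated and cultured 18 h at 37 C/5% CO2, then loaded with calcium dye for 1 h at 37 C. Compounds in DMSO were pin-transferred in agonist mode, and fluorescence (Ex/Em 480/540) was read kinetically for 3 min at 1 s intervals.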

[4] = p53 small molecule agonists, cell-based qHTS assay with human liver microsomes (AID 1963577)
How it was run: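 p53RE-bla cells, 4,000/well, compound added after 5 h, with human liver microsomes 0.5 mg/mL and NADPH 0.5 mg/mL final; 16 h at 37 C, then LiveBLAzer 2 h RT, fluorescence.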

[5] = p53 small molecule agonists, cell-based qHTS assay: qHTS cell viability counter screen (AID 1963581); note: nearly all actives have a fitted effect of over 45% in size
How it was run: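 p53RE-bla HCT-116 cells were exposed to compounds for 16 h at 37 C; after the beta-lactamase FRET read in the same wells, CellTiter-Glo was added and luminescence (intracellular ATP) read after 30 min at room temperature.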

[6] = biological target: 5-hydroxytryptamine receptor 2A (Homo sapiens) (UniProt P28223); experiment: 5-hydroxytryptamine receptor 2A (HTR2A) small molecule antagonists, cell-based qHTS assay (AID 1963586); note: nearly all actives have a fitted effect of over 45% in size; note: potency is the fitted concentration of half-maximal effect
5-hydroxytryptamine receptor 2A (Homo sapiens), sequence (P28223 whole entry, looked up): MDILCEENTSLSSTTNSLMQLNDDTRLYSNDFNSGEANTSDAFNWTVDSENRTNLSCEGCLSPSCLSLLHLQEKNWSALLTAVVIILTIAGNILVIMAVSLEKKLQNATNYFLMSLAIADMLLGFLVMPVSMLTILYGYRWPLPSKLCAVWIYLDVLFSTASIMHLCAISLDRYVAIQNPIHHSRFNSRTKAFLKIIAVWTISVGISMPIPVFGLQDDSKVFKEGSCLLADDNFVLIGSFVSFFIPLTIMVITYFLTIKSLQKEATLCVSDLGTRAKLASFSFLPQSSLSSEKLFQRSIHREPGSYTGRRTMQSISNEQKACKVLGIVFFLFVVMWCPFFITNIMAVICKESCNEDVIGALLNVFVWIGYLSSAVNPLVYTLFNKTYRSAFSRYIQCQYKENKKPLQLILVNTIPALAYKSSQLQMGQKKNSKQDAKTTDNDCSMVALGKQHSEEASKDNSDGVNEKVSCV
How it was run: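 Antagonist-mode intracellular calcium assay: DOI (4 nM) added after 5 min compound pre-incubation at room temperature to dye-loaded HTR2A-CHO cells. Fluorescence followed for 3 min, sampled every second.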

[7] = biological target: 5-hydroxytryptamine receptor 2A (Homo sapiens) (UniProt P28223); experiment: 5-hydroxytryptamine receptor 2A (HTR2A) small molecule agonists, cell-based qHTS assay (AID 1963587); note: nearly all actives have a fitted effect of over 30% in size
How it was run: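 Kinetic calcium-flux fluorescence (2 min, 1 sec intervals) after compound addition in agonist mode. HTR2A-CHO cells were cultured 18 h, then dye-loaded 1 h at 37 C.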

[8] = biological target: Muscarinic acetylcholine receptor M1 (Homo sapiens) (UniProt P11229); experiment: Cholinergic receptor muscarinic 1 (CHRM1) small molecule antagonists, cell-based qHTS assay (AID 1963588); note: nearly all actives have a fitted effect of over 40% in size; note: potency is the fitted concentration of half-maximal effect
Muscarinic acetylcholine receptor M1 (Homo sapiens), sequence (P11229 whole entry, looked up): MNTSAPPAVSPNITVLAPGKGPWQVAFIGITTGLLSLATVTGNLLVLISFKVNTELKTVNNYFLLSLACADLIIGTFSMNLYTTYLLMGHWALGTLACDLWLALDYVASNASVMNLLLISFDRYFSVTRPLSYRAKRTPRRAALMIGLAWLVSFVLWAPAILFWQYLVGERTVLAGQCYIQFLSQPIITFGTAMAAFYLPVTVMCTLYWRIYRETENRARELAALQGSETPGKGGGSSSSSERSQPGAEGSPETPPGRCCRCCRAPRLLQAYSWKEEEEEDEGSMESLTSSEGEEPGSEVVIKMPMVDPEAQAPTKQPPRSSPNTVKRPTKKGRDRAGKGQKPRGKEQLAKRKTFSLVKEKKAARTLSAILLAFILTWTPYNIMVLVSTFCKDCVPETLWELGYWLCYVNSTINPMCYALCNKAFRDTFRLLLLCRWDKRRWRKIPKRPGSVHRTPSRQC
How it was run: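 CHRM1-CHO calcium-flux assay, antagonist mode. Cells were seeded 18 h, dye-loaded 1 h at 37 C and given compound for 5 min at RT, then acetylcholine was added at 50nM. FDSS fluorescence was read 3 min; 15 concentrations, three runs.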

[9] = biological target: D(2) dopamine receptor (Homo sapiens) (UniProt P14416); experiment: Dopamine D2 receptor (DRD2) small molecule agonists, cell-based qHTS assay (AID 1963594); note: nearly all actives have a fitted effect of over 35% in size
D(2) dopamine receptor (Homo sapiens), sequence (P14416 whole entry, looked up): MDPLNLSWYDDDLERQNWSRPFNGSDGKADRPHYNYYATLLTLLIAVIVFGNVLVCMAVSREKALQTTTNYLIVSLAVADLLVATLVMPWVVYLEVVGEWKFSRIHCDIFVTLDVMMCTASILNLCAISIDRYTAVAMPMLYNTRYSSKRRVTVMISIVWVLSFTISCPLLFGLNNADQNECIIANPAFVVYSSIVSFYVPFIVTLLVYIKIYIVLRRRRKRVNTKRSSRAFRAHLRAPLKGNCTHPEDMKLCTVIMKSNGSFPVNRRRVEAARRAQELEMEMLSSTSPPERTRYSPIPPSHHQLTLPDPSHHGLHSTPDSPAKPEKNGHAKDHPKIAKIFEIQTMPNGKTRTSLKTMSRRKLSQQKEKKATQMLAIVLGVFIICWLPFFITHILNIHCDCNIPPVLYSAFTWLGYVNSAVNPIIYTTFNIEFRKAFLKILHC
How it was run: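 cAMP accumulation in DRD2-HEK293 cells measured by HTRF after 1 h detection; compounds added 10 min before NKH477 (200nM […]) forskolin-analogue stimulation, 30 min at room temperature, with Ro20-1724 present at 0.1 mM final.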

[10] = biological target: D(2) dopamine receptor (Homo sapiens) (UniProt P14416); experiment: Dopamine D2 receptor (DRD2) small molecule antagonists, cell-based qHTS assay (AID 1963595; active = well fitted inhibition curve with a large enough effect in the signal ratio in the repeat runs, with a control signal flat; the % refers to the signal ratio; note: potency is the fitted concentration of half-maximal effect)
How it was run: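 Stable D2 receptor HEK293 line, 24 h after seeding. Compound preincubated 10 min, then quinpirole (12 nM) with forskolin analogue NKH477 (200 nM), 30 min, room temperature. Detection by time-resolved FRET of cAMP.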

[11] = biological target: KiSS-1 receptor (Homo sapiens) (UniProt Q969F8); experiment: Human kisspeptin (KISS1R) small molecule agonists, calcium flux assay in KISS1R-HEK293 cells (AID 1920064; active = well fitted activation curve with a large enough effect in the repeat runs)
KiSS-1 receptor (Homo sapiens), sequence (Q969F8 whole entry, looked up): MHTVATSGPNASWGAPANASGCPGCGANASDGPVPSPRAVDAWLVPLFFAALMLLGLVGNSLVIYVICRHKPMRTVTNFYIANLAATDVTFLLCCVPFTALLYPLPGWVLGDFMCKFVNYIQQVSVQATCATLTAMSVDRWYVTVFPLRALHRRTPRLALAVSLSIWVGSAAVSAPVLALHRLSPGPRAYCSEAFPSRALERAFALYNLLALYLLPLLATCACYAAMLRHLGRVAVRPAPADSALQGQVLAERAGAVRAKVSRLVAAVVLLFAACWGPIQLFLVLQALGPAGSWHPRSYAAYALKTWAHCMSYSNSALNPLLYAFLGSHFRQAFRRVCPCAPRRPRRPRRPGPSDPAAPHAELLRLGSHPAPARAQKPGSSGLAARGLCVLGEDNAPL
How it was run: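 HEK293 cells stably expressing human KISS1R were plated 18 h at 37 °C, loaded with calcium dye for 1 h at 37 °C, then given compound by pin tool. Fluorescence (Ex/Em 480/540) was read kinetically for 3 min.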

[12] = p53 small molecule agonists, cell-based qHTS assay with rat liver microsomes (AID 1963578)
How it was run: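 p53RE-bla cells, 4,000/well, pre-incubated 5 h, then given compounds plus rat liver microsomes (0.5 mg/mL final) and NADPH (0.5 mg/mL final). Incubation 16 h at 37 C; beta-lactamase reporter read by LiveBLAzer fluorescence after 2 h at room temperature.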

[13] = p53 small molecule agonists, cell-based qHTS assay with human liver microsomes: qHTS cell viability counter screen (AID 1963579); note: nearly all actives have a fitted effect of over 45% in size; note: potency is the fitted concentration of half-maximal effect
How it was run: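 p53RE-bla cells, 4,000/well, dosed 5 hours after plating, with human liver microsomes (0.5 mg/mL final) plus NADPH (0.5 mg/mL final), 16 hours at 37 C. Viability read as CellTiter-Glo luminescence after 30 min at room temperature.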

[14] = p53 small molecule agonists, cell-based qHTS assay with rat liver microsomes: qHTS cell viability counter screen (AID 1963580); note: nearly all actives have a fitted effect of over 45% in size
How it was run: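 Intracellular ATP, by CellTiter-Glo luminescence, defines viability. HCT-116 p53RE-bla cells, 4,000 per well, were compound-treated in the presence of rat liver microsomes and NADPH for 16 h at 37 C.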

[15] = p53 small molecule agonists, cell-based qHTS assay (AID 1963582; active = well fitted activation curve with a large enough effect in the signal ratio in the repeat runs, not every such curve was filed as active; the % refers to the signal ratio)
How it was run: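 p53RE-bla beta-lactamase reporter cells rested 5 h at 37 C/5% CO2, then received compounds in DMSO by pin transfer and were incubated 16 h at 37 C. LiveBLAzer B/G FRET substrate was loaded for 2 h at room temperature before fluorescence reading.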

[16] = biological target: Muscarinic acetylcholine receptor M1 (Homo sapiens) (UniProt P11229); experiment: Cholinergic receptor muscarinic 1 (CHRM1) small molecule agonists, cell-based qHTS assay (AID 1963589); note: nearly all actives have a fitted effect of over 35% in size
How it was run: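 CHO cells stably expressing human CHRM1, seeded 18 h at 37 C/5% CO2, dye-loaded 1 h at 37 C, then given compound in agonist mode; intracellular calcium fluorescence read kinetically at 1 s intervals. Fifteen concentrations, three independent runs.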

[17] = cAMP Responsive Elements (CRE) small molecule agonists, cell-based qHTS assay (AID 1963590)
How it was run: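 CRE-bla HEK 293T cells in DMEM with 10% dialyzed FBS, NEAA, pyruvate and 25 mM HEPES were plated 18 h at 37 C/5% CO2, then exposed to compounds in DMSO for 3 h before LiveBLAzer B/G FRET substrate addition.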

[18] = cAMP Responsive Elements (CRE) small molecule antagonists, cell-based qHTS assay (AID 1963591; active = well fitted inhibition curve with a large enough effect in the signal ratio in the repeat runs, not every such curve was filed as active; the % refers to the signal ratio)
How it was run: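 CRE-bla HEK293T cells were plated 18 h at 37 °C/5% CO2, pinned with compound in DMSO, then stimulated with NKH477 at 0.25 uM final for 3 h. LiveBLAzer B/G FRET substrate was added and plates incubated 2 h at room temperature.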

[19] = biological target: Beta-2 adrenergic receptor (Homo sapiens) (UniProt P07550); experiment: Adrenergic beta2 receptor (ADRB2) small molecule antagonists, cell-based qHTS assay (AID 1963592); note: series mostly up to about 92 µM; nearly all actives have a fitted effect of over 50% in size
Beta-2 adrenergic receptor (Homo sapiens), sequence (P07550 whole entry, looked up): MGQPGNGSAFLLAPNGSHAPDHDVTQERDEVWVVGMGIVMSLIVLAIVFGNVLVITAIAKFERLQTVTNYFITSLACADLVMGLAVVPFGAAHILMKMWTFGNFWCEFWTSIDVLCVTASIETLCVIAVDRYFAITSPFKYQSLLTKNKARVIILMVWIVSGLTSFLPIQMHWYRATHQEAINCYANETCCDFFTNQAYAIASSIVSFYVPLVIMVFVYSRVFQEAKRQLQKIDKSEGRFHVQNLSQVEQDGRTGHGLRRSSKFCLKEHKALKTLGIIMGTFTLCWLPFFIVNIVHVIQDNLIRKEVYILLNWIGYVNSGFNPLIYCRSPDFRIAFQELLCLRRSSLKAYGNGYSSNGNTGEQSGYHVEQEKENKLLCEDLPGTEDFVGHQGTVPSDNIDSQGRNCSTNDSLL
How it was run: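 Cells (CHO, stable ADRB2 overexpression) incubated 18-20hr at 37C; compounds added from DMSO; agonist mix (1nM isoproterenol, 100uM IBMX, 25uM Ro-20-1724) added; 0.5hr RT; d2-cAMP and anti-cAMP-cryptate added; 1hr RT; 665/615 nm read.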

[20] = biological target: Beta-2 adrenergic receptor (Homo sapiens) (UniProt P07550); experiment: Adrenergic beta2 receptor (ADRB2) small molecule agonists, cell-based qHTS assay (AID 1963593);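 note: CHO cells stably overexpressing human ADRB2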
How it was run: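 CHO cells stably over-expressing ADRB2 were plated overnight at 37C, then dosed with compounds plus a stimulation mix containing 100uM IBMX and 25uM Ro-20-1724 for 0.5hr at room temperature. cAMP was measured by HTRF competition, 1hr.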

| SMILES | Potency [1] | Potency [2] | Potency [3] | Potency [4] | Potency [5] | Potency [6] | Potency [7] | Potency [8] | Potency [9] | Potency [10] | Potency [11] | Potency [12] | Potency [13] | Potency [14] | Potency [15] | Potency [16] | Potency [17] | Potency [18] | Potency [19] | Potency [20] |
| --- | --- | --- | --- | --- | --- | --- | --- | --- | --- | --- | --- | --- | --- | --- | --- | --- | --- | --- | --- | --- |
| O=S(=O)(c1ccc(OCc2ccccc2)cc1)c1ccccc1O | inactive | inactive | inactive | inactive | inactive | 0.594 µM (active) | inactive | inactive | inactive | 61.1 µM (active) | – | – | – | – | – | – | – | – | – | – |
| CCC(C)c1cc(C(C)(C)C)c(O)c(C(C)(C)C)c1 (centres undefined) | 16.9 µM (active) | – | inactive | inactive | inactive | inactive | inactive | inactive | inactive | inactive | inactive | inactive | inactive | inactive | inactive | inactive | inactive | inactive | inactive | – |
| CCCCCCCCCCCCCCCS(=O)(=O)Oc1ccccc1 | inactive | – | inactive | inactive | inactive | inactive | inactive | inactive | inactive | inactive | inactive | inactive | inactive | inactive | inactive | inactive | inactive | inactive | inactive | – |
| CC/C(C)=N\O[Si](C)(O/N=C(\C)CC)O/N=C(\C)CC | inactive | inactive | inactive | – | inactive | – | inactive | 3.39 µM (active) | inactive | inactive | – | inactive | inactive | inactive | inactive | inactive | inactive | inactive | inactive | – |
| O=C(N/N=C/c1ccccc1O)c1ccncc1 | 6.68 µM (active) | inactive | inactive | inactive | inactive | – | inactive | – | – | – | – | inactive | 7.93 µM (active) | inactive | inactive | inactive | inactive | inactive | inactive | – |
| CCC(Cl)C(Cl)C(Cl)CC(Cl)C(Cl)C(C)Cl (centres undefined) | 48.6 µM (active) | inactive | inactive | inactive | inactive | inactive | inactive | inactive | – | inactive | – | inactive | inactive | inactive | inactive | inactive | inactive | inactive | inactive | inactive |
| Cc1ccc(N/N=c2\c(=O)cc/c(=N\Nc3ccc(S(=O)(=O)O)cc3)c2=O)c(C)c1 | inactive | – | inactive | inactive | inactive | inactive | inactive | inactive | inactive | inactive | inactive | inactive | inactive | inactive | inactive | inactive | inactive | inactive | inactive | inactive |
| O=C(NCc1ncc(C(F)(F)F)cc1Cl)c1c(Cl)cccc1Cl | inactive | – | inactive | inactive | inactive | inactive | inactive | inactive | inactive | inactive | inactive | inactive | inactive | inactive | inactive | inactive | – | inactive | inactive | – |
| Cc1cc(O)c2c(c1)C(=O)c1cc(O)cc(O)c1C2=O | 33.6 µM (active) | inactive | inactive | inactive | inactive | inactive | inactive | inactive | inactive | inactive | – | inactive | inactive | inactive | – | inactive | – | – | inactive | inactive |
| NS(=O)(=O)c1cc2c(cc1Cl)NC(CSCc1ccccc1)=NS2(=O)=O | inactive | inactive | inactive | inactive | inactive | – | inactive | inactive | inactive | inactive | – | inactive | inactive | inactive | – | inactive | inactive | inactive | inactive | – |
| CN1C(C(=O)Nc2ccccn2)=C(O)c2sccc2S1(=O)=O | inactive | inactive | – | – | inactive | – | – | – | inactive | inactive | inactive | – | inactive | inactive | – | – | inactive | inactive | inactive | inactive |

Source: PubChem BioAssay (Tox21)
